Screening data deposited in PubChem BioAssay by Broad Institute.
C diff HTS – C. difficile growth inhibitors, primary screen, HTS; Clostridium difficile clinical isolate growth, OD600, 24 h; hits give low values; growth activity, negative = inhibition, % at 16 µg/mL (by protocol); 86,000 tested, 0.25% active; AID 1259249, 2017;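 active = mean growth activity at or below -80% and every replicate also at or below -80%; inconclusive = mean at or below -80% but some replicate above -80%; inactive = mean growth activity above -80%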;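 note: 0% = DMSO wells and -100% = levofloxacin 16 µg/mL wells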
Pf Dd2 growth – P. falciparum Dd2 growth inhibitors, primary screen, SYBR Green fluorescence, single dose replicates; 94,000 tested, 2.3% active; activity change, % at 10 µM; 72 h; hits give low values; in the data active = activity change below about -80%; inconclusive = no clear call, values can overlap the other calls
Active calls of the source: *; ? = inconclusive; . = no result given. A selection: hits, their analogues and other compounds. The true share with any hit is near 2.4%.

SMILES | C diff HTS | Pf Dd2 growth
COc1ccc(CNC(=O)C[C@H]2C=C[C@@H](NS(=O)(=O)c3cccc(OC)c3)[C@@H](CO)O2)cc1 | -9.1 | -91.5*
CCCC(=O)Nc1ccc2c(c1)OC[C@H](C)N(Cc1nccs1)C[C@@H](C)[C@H](OC)CN(C)C2=O | . | -11.1
C[C@@H]1CN([C@H](C)CO)S(=O)(=O)c2ccc(C#CC3CC3)cc2O[C@@H]1CN(C)C | -3.8 | 7.0
C[C@@H]1CCCCO[C@@H](CN(C)CC2CC2)[C@H](C)CN([C@@H](C)CO)C(=O)c2cc(NC(=O)Nc3cccc4ccccc34)ccc2O1 | -0.5 | -66.7
C[C@H]1CN([C@@H](C)CO)C(=O)c2cc(NC(=O)CCN3CCOCC3)ccc2O[C@H]1CN(C)Cc1ccc(Oc2ccccc2)cc1 | -4.9 | -6.6
Cc1ccc(S(=O)(=O)N[C@H]2CC[C@@H](CCNC(=O)Nc3ccc(Cl)cc3)O[C@@H]2CO)cc1 | -0.1 | 3.6
CCC(=O)Nc1ccc2c(c1)OC[C@@H](C)N(S(=O)(=O)c1cn(C)cn1)C[C@@H](C)[C@H](OC)CN(C)C2=O | . | 4.9
C[C@@H]1CN([C@@H](C)CO)C(=O)c2c(c3ccccc3n2C)-c2ccccc2CO[C@@H]1CN(C)C(=O)Nc1ccc(-c2ccccc2)cc1 | -5.5 | -88.0*
COc1ccc(NC(=O)Nc2cccc3c2O[C@H](CN(C)Cc2ccc(-c4ccccc4)cc2)[C@H](C)CN([C@@H](C)CO)C3=O)cc1 | 23.4 | -41.9
C[C@H](CO)N1C[C@H](C)[C@@H](CN(C)C(=O)c2ccc(F)cc2)OCc2ccccc2-c2ccccc2C1=O | 2.3 | -19.9
C[C@@H]1CCCCO[C@H](CN(C)C(=O)CCCN(C)C)[C@H](C)CN([C@H](C)CO)C(=O)c2cc(NC(=O)Nc3cccc4ccccc34)ccc2O1 | 4.7 | -85.7*
COc1cccc(-c2ccc3c(c2)[C@@H]2[C@@H](CCN2C(=O)C2CC2)[C@@H](CO)N3)c1 | -14.4 | -64.9
C[C@@H]1CN([C@H](C)CO)C(=O)c2cc(NC(=O)c3ccncc3)ccc2O[C@@H](C)CCCCO[C@H]1CN(C)Cc1ccc(Cl)c(Cl)c1 | 13.2 | -86.2*
CCC(=O)N1CC2(C1)CN(Cc1ccc(Cl)cc1)[C@@H](CO)c1[nH]c3cc(OC)ccc3c12 | 2.5 | -90.5*
COc1ccc(NC(=O)N(C)C[C@H]2Oc3ccc(NC(=O)Cc4cn(C)c5ccccc45)cc3CC(=O)N([C@H](C)CO)C[C@@H]2C)cc1 | -4.5 | -26.2
COc1cccc(-c2ccc3c(c2)[C@@H]2[C@@H](CCN2C(=O)C2CCCCC2)[C@H](CO)N3)c1 | 35.7 | -89.0*
O=C(c1ccccn1)N1CC(=O)N2[C@H](C1)[C@@H](c1ccc(C#CCc3ccccc3)cc1)[C@@H]2CO | -3.6 | -81.9*
C[C@H](CO)N1C[C@H](C)[C@H](CN(C)Cc2ccc(C(=O)Nc3ccccc3N)cc2)Oc2ccc(NC(=O)Nc3ccc(C(F)(F)F)cc3)cc2C1=O | 40.4 | -80.3*
CC(=O)N(C)C[C@H]1Oc2ncc(-c3cncnc3)cc2C(=O)N([C@@H](C)CO)C[C@H]1C | -4.6 | 16.7
COc1ccc(C#Cc2ccc3c(c2)[C@H]2[C@H](CCN2Cc2ccncc2)[C@H](CO)N3)cc1 | 46.6 | -93.8*
O=C(Nc1cc(F)ccc1F)N1[C@@H]2CNC[C@H]1C2c1ccc(/C=C/c2ccccc2)cc1 (some centres not stated) | 28.8 | -50.9
C[C@@H]1CN([C@H](C)CO)C(=O)c2cc(NC(=O)Nc3ccc4c(c3)OCO4)ccc2O[C@@H](C)CCCCO[C@H]1CN(C)Cc1ccc(Cl)c(Cl)c1 | 11.6 | -89.1*
C[C@@H](C(=O)N(C)C[C@@H]1OCc2ccccc2-c2c(n(C)c3ccccc23)C(=O)N([C@@H](C)CO)C[C@@H]1C)c1ccccc1 | 8.8 | -86.4*
C[C@H](CO)N1C[C@H](C)[C@@H](CN(C)C(=O)CCCN(C)C)OCCCC[C@H](C)Oc2ccc(NC(=O)Nc3cccc4ccccc34)cc2C1=O | -0.1 | 5.4
C[C@H]1CN([C@@H](C)CO)S(=O)(=O)c2ccc(C#Cc3ccccc3)cc2O[C@H]1CN(C)C(=O)Cc1ccccn1 | -2.9 | -85.8*
SMILES | C diff HTS | Pf Dd2 growth
Cc1noc(C)c1NC(=O)Nc1ccc2c(c1)C(=O)N([C@@H](C)CO)C[C@@H](C)[C@H](CN(C)C(=O)Nc1ccc(F)cc1)O2 | 1.2 | 30.5
C[C@@H]1CN([C@@H](C)CO)C(=O)c2cc(NS(=O)(=O)c3cn(C)cn3)ccc2O[C@H]1CN(C)CC1CCCCC1 | -2.6 | 4.2
C[C@@H]1CN([C@@H](C)CO)C(=O)c2cc(NC(=O)C3CCCCC3)ccc2O[C@@H](C)CCCCO[C@H]1CN(C)Cc1ccc(Cl)c(Cl)c1 | 12.3 | -80.0
C[C@H]1CN([C@@H](C)CO)C(=O)c2c(c3ccccc3n2C)-c2ccccc2CO[C@H]1CN(C)C(=O)Nc1ccc2c(c1)OCO2 | 7.9 | -63.4
CCCN(C)C[C@H]1OCCCC[C@@H](C)Oc2ccc(NS(=O)(=O)c3ccc(C)cc3)cc2C(=O)N([C@@H](C)CO)C[C@H]1C | 5.6 | -86.1*
C[C@@H]1CCCCO[C@@H](CN(C)CC2CC2)[C@H](C)CN([C@H](C)CO)C(=O)c2cc(NC(=O)Nc3cccc4ccccc34)ccc2O1 | 1.5 | -77.4
COc1ccc(NC(=O)Nc2ccc3c(c2)C(=O)N([C@H](C)CO)C[C@H](C)[C@H](CN(C)Cc2ccc(C(=O)Nc4ccccc4N)cc2)O3)cc1 | 1.9 | -79.5
O=C(Nc1nccs1)[C@H]1[C@H](CO)[C@H]2Cn3c(cccc3=O)[C@@H]1N2C(=O)C1CCC1 | 2.5 | 2.2
O=C(C[C@H]1C[C@H]2c3cc(NC(=O)C4CCOCC4)ccc3O[C@H]2[C@@H](CO)O1)NCc1ccc(Oc2ccccc2)cc1 | . | 6.8
CCC(=O)N1CCC2(CC1)CN(Cc1cccc(Cl)c1)[C@@H](CO)c1[nH]c3cc(OC)ccc3c12 | 0.1 | -77.3
CS(=O)(=O)Nc1ccc2c(c1)[C@@H]1C[C@H](CC(=O)NCc3ccc(Cl)cc3)O[C@H](CO)[C@@H]1O2 | -2.8 | -12.3
C[C@@H]1CCCCO[C@@H](CN(C)Cc2ccc(Cl)c(Cl)c2)[C@@H](C)CN([C@H](C)CO)C(=O)c2cc(NC(=O)C3CCCCC3)ccc2O1 | 6.2 | -38.0
CCCNC(=O)N1C[C@@H](O)COC[C@H]2O[C@H](CC(=O)N3CCOCC3)CC[C@@H]21 | . | -1.6
COc1cc(CN2CC3(CN(C(=O)NC(C)C)C3)c3c(n(C)c4cc(OC)ccc34)[C@@H]2CO)cc(OC)c1 | 5.7 | -40.2
C[C@H](CO)N1C[C@H](C)[C@H](CN(C)Cc2ccc(C(=O)Nc3ccccc3N)cc2)Oc2ccc(NC(=O)C3CCCCC3)cc2CC1=O | 4.1 | -83.6*
COc1ccc(NC(=O)Nc2cccc3c2O[C@@H](CN(C)Cc2ccc(C(=O)Nc4ccccc4N)cc2)[C@H](C)CN([C@H](C)CO)C3=O)cc1 | -3.0 | -69.6
COCC(=O)N(C[C@@H]1[C@@H](c2ccccc2)[C@H](CO)N1C(=O)NC(C)C)C(C)C | -2.2 | 3.3
O=C(CCN1CCCCC1)NCC[C@@H]1CC[C@H](NC(=O)Cc2cccnc2)[C@@H](CO)O1 | . | 26.2
C[C@H](CO)N1C[C@H](C)[C@H](CN(C)Cc2ccccc2)OCCCC[C@H](C)Oc2ccc(NC(=O)c3ccncc3)cc2C1=O | -4.3 | 16.3
C[C@@H]1CN([C@@H](C)CO)C(=O)c2cc(NC(=O)c3ccncc3)ccc2O[C@@H]1CN(C)Cc1ccc(C(=O)Nc2ccccc2N)cc1 | 0.9 | -73.1
C[C@@H]1CCCCO[C@H](CN(C)CC2CC2)[C@H](C)CN([C@@H](C)CO)C(=O)c2cc(NC(=O)Nc3cccc4ccccc34)ccc2O1 | 3.9 | -79.7
